ChEMBL document CHEMBL3988442, “University of Dundee, Small-Polar-MMV Screening Library” (2021)

Assays:
[1] = biological target: T1, Aspartate--tRNA(Asp/Asn) ligase (Mycobacterium tuberculosis (strain ATCC 25618 / H37Rv)) (UniProt P9WFW3); test: Assay for Asp RNA synthetase-1 from Mycobacterium tuberculosis; assay type: functional; design: scale not given: direction of the effect not stated beside the values; details: 30 µM; also: in the data most compounds retested in dose-response had high values
T1 sequence (whole entry): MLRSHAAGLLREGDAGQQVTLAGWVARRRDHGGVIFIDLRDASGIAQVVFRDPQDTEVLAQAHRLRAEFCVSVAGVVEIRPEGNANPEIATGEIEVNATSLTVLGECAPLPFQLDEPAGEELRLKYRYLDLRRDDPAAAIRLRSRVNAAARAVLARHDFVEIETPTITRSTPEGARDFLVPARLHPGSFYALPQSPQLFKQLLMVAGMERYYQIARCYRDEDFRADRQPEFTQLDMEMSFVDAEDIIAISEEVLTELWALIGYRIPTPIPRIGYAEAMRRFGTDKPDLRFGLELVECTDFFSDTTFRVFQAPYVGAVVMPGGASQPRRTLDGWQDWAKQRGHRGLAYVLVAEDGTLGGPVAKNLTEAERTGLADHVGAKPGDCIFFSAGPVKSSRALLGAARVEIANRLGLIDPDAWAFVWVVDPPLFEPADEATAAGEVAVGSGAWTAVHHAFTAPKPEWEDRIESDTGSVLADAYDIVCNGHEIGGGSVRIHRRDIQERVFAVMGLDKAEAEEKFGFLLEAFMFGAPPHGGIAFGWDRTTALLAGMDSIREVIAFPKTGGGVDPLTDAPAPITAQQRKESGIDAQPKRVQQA

[2] = biological target: Shiga toxin 2 (Escherichia coli O157:H7) (UniProt P09385+P09386); test: E. coli 0.157:H7 Shiga Toxin SOP - stx2 screening assay; assay type: functional; design: scale not given: direction of the effect not stated beside the values; details: 30 µM

| SMILES | Percent Effect [1] [%] | Percent Effect [2] [%] |
| --- | --- | --- |
| CCc1ncnc2c1CCN(Cc1ccc(OC)cc1)CC2 | -0.259 | -28 |
| CC(C)NC(=O)N1CCc2nc(C(=O)NCc3ccccc3)sc2CC1 | 0.168 | 4.49 |
| CC(NC(=O)NCC1(N2CCCCC2)CCCCC1)c1nncn1C (centres undefined) | -4.55 | 27.5 |
| OC[C@H]1CC[C@]2(CC1)CN(Cc1ccccc1F)Cc1ccccc1O2 | -2.81 | 20.1 |
| O=C(c1ccc[nH]1)N1CCCC(c2cc(C(F)(F)F)[nH]n2)C1 (centres undefined) | 3.68 | 36.4 |
| Cc1csc(C2CCCN(C(=O)c3cc(Cl)c[nH]3)C2)n1 (centres undefined) | -3.61 | 29.7 |
| CCN(CC1CCCO1)C(=O)Nc1cc(OC)c(OC)cc1C (centres undefined) | -2.8 | -9.12 |
| CCn1cc(C(=O)NC2CCN(S(C)(=O)=O)CC2)c2ccccc21 | -0.607 | -0.257 |
| CN(CC1CCCCO1)C(=O)c1ccnc(OC2CCC2)c1 (centres undefined) | -2.11 | -8.22 |
| O=C(NCCN1CCOCC1)c1n[nH]c(=O)c2ccccc12 | -2 | -29.3 |
| CC(=O)N1CCN(C(=O)C2SCCc3sccc32)CC1 (centres undefined) | -0.324 | -46 |
| Cc1cnn(C2CCCN(C(=O)c3ccc(N(C)C)nn3)C2)c1 (centres undefined) | -1.49 | -0.265 |
| CCc1c(C)nc2n(c1=O)CC(C(=O)Nc1ccccc1F)CS2 (centres undefined) | -3.83 | -4.39 |
| COc1cccc2c1OCC(C(=O)N(C)CCCc1cnn(C)c1)C2 (centres undefined) | 9.43 | -7.98 |
| Cc1cc(NCc2cccnc2)n2nc(C)cc2n1 | -2.06 | 13.8 |
| O=C1NCCN1C1CCCN(Cc2coc(-c3ccc(F)cc3)n2)C1 (centres undefined) | -2.94 | -27.1 |
| Cc1c[nH]c(CN(C)c2nc(C3CCCC3)nc3c2cnn3C)n1 | 0.0557 | -4.38 |
